The entries come from a sample that favours hits as a whole.
TbREL1 inh: TbREL1 inhibition, primary screen | inhibition, % at 9.66 µM | P86926 | TbREL1 RNA ligation, FRET fluorescence | 89,000 compounds, 0.49% hits | AID 1117264;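 active means inhibition above the mean inhibition across all screened compounds plus 3 SD, cut at about 11% in these data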;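 further: 0% = plate median of test wells and 100% = NSC42067 control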
Target sequence (P86926 whole entry, looked up): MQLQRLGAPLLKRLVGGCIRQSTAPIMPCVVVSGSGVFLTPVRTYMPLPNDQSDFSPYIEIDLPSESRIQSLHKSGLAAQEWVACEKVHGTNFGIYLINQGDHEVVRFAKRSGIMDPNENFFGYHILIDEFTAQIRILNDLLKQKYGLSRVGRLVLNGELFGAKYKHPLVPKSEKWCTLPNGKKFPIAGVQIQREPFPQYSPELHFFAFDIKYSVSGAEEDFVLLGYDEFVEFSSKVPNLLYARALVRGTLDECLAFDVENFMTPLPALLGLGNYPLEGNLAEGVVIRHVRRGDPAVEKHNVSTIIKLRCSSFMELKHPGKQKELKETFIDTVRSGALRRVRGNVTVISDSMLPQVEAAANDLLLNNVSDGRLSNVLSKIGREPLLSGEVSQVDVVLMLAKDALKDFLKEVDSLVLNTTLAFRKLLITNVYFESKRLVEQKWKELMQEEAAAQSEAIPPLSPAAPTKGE
TbREL1 conf: TbREL1 inhibition, confirmation | shares compounds with TbREL1 inh | TbREL1 RNA ligation, FRET fluorescence | inhibition, % at 9.66 µM | 390 compounds, 37% hits;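 active means mean inhibition across replicates above a set limit taken from the earlier primary screen, cut at about 11% in these data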;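 further: 0% = REL1 with substrate and DMSO and 100% = REL1 plus control inhibitor NSC42067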
Numbers without * were called inactive; ! = repeats disagree.

SMILES	TbREL1 inh	others
O=C1CCC[C@H]2C[C@H](NCc3cccc(Cl)c3)CC[C@]23CCCN13	-4
c1ccc(CNc2nc(NCCc3ccncc3)c3sccc3n2)cc1	0
CC(C)Cn1c(=O)cc(N2CCN(c3cccc(C(F)(F)F)c3)CC2)[nH]c1=O	-3
Cc1ccnc(NC(=S)N2CCC(Nc3cccc(C(F)(F)F)c3)CC2)c1	0
CCN(CC)CCn1c(=N)n(CC(O)COc2ccccc2)c2ccccc21 (centres undefined)	3
O=C(CN1CCOCC1)Nc1ccc2c(c1)OC(F)(F)O2	4
COC(=O)C1=C(C)N(Cc2ccc(C(F)(F)F)cc2)C(=NCc2ccc3c(c2)OCO3)NC1c1ccccc1C(F)(F)F (centres undefined)	17*	TbREL1 conf=22*
C[C@H]1[C@@H](NC(=O)c2ccc(C(C)(C)C)cc2)CC[C@@]23CCCN2C(=O)CCC[C@@H]13	6
Cc1cc(C)cc(NC(=O)O[C@@H]2CC[C@@]34CCCN3C(=O)CCC[C@H]4C2)c1	-7
COc1ccc(/C=N/NC(=O)Cn2nc([N+](=O)[O-])cc2C)c(OC)c1OC	-4
COc1ccc(S(=O)(=O)N2CCN(CC(O)CN3CCOCC3)CC2)cc1 (centres undefined)	3
COc1ccc(CC(N)c2csc(NC(=O)Nc3cccc(C(F)(F)F)c3)n2)cc1 (centres undefined)	5
COC(=O)C1=C(C)N(Cc2ccccc2C(F)(F)F)C(=NCC2CC2)NC1c1ccc(F)cc1 (centres undefined)	12*	TbREL1 conf=11*
CC(=O)Nc1ccc(NC(=O)c2cccc3ccccc23)cc1	3
Cc1ccccc1CNC(=O)C1C2C=CC3(CN(Cc4ccccc4)C(=O)C13)O2 (centres undefined)	-1
CSc1nc(-c2ccccc2)nn1S(=O)(=O)c1ccc(Cl)cc1	11*	TbREL1 conf=3
O=C1CC(c2ccc3c(c2)OCO3)N=C2N(Cc3ccc4c(c3)OCO4)C/C(=C/c3ccccc3)N12 (centres undefined)	-6
O=C1CCC[C@H]2C[C@H](NCc3cccc(I)c3)CC[C@]23CCCN13	3
O=S1(=O)c2c(cccc2N2CC[C@H](O)C2)O[C@H]2CCN1C2	7
COc1ccc(C(=O)NN)cc1COc1ccc(Br)cc1	6
CC(C)C[C@H]1CN=C(Nc2ccccc2)N1CCC1CCCC1	11
COc1ccc(C(C)=O)cc1CC1(C)C(=O)Nc2ccc(-c3cccc(C(F)(F)F)c3)cc21 (centres undefined)	2
O=C(Nc1ccccc1)N1CCCN(c2ccc(C(F)(F)F)cc2[N+](=O)[O-])CC1	0
Cc1ccc(N2C(=O)/C(=C\c3ccco3)SC2=S)cc1	2
CN(C)S(=O)(=O)c1cccc(C(=O)N/N=C\c2cccc(C#N)c2)c1	1
SMILES	TbREL1 inh	others
COc1ccc(-n2c(SCC(=O)Nc3ccc4cn[nH]c4c3)nnc2-c2ccccc2)cc1	-3
N#CCSc1nccc(/C=C/c2ccccc2)n1	12*	TbREL1 conf=2
O=C(Nc1nc2ncccn2c1-c1ccc(C(F)(F)F)cc1)c1ccc(F)cc1	-1
Cc1ccc(-n2c(SCC(=O)Nc3ccc4c(c3)OCCO4)nnc2-c2cccnc2)cc1	0
COC(=O)C1=C(C)N(C)C(=NCc2ccc(C(F)(F)F)cc2)NC1c1ccccc1C(F)(F)F (centres undefined)	10
CC(C)(C)c1ccc(-c2nnc(SCC(=O)c3ccc([N+](=O)[O-])cc3)n2-c2ccc(Cl)cc2)cc1	0
CN1CCCCC(NC(=O)c2c(F)cccc2F)C1=O (centres undefined)	1
CCCCCOc1ccc(C(=O)Nc2ccc(S(=O)(=O)Nc3cc(C)on3)cc2)cc1	-2
O=C(CN1CCOCC1)Nc1ccc2c(c1)OCCO2	12*	TbREL1 conf=5
O=C(OCc1cn(Cc2ccccc2Cl)nn1)N1CCOCC1	4
COC(=O)C1=C(C)N(C)C(=NCc2ccc(C(F)(F)F)cc2)NC1c1ccc(C(F)(F)F)cc1 (centres undefined)	7
C[C@H]1[C@@H](O)CC[C@@]23CCCN2C(=O)CCC[C@@H]13	-4
O=C(SCC(O)C(O)CS)c1cccs1 (centres undefined)	18*	TbREL1 conf=4
COC(=O)C1=C(C)N(C)C(=NCc2ccccc2C(F)(F)F)NC1c1cccc(F)c1 (centres undefined)	13*	TbREL1 conf=18*
CCCn1c(CCC(=O)O)ccc1-c1ccccc1	-8
O=C(c1ccccc1)c1c[nH]cc1-c1ccccc1	-1
Cc1ccc(-n2c(SCC(=O)N/N=C/C=C\c3ccco3)nnc2-c2ccccc2)cc1	-6
Fc1ccc(NC(=S)Nc2ccc3nccnc3c2)cc1	13*	TbREL1 conf=4
COc1cc(/C=N/O)ccc1OCc1ccc(C(=O)O)cc1	1
CCOC(=O)Cc1nc(N2CCN(CCO)CC2)c2c(C)c(C(=O)OCC)sc2n1	2
CCCSc1nnc(NC(=O)CSc2sc3c(O)cc(=O)[nH]c3c2C#N)s1	27*	TbREL1 conf=16*
Cc1ccc(-c2cc(-c3nnc(SCC(=O)N4CCOCC4)n3N)[nH]n2)cc1	-2
O=C(NCCO)[C@H](Cc1ccccc1)NC1(C(=O)NCCN2CCOCC2)CCCCC1	-3
CC(=O)c1ccc(NC(=O)CSc2ccc(-c3ccco3)nn2)cc1	-2
COC(=O)[C@]12C[C@H](CC(=O)NCCC(C)C)C(=O)N(Cc3ccco3)C1=C[C@H](C1CCCC1)O[C@@H]2C	1
SMILES	TbREL1 inh	others
Cc1ccc(-c2nnc3n2N=C(c2ccc(-c4ccccc4)cc2)CS3)cc1	27*	TbREL1 conf=3
Cc1cnc(NC(=O)c2ccco2)s1	6
Nc1cccc2cc(S(=O)(=O)O)ccc12	26*	TbREL1 conf=10
Nc1ccc(C(=O)c2cccs2)cc1	0
Cc1cc(C)nc(SCC(=O)Nc2nccs2)n1	0
Oc1ccc(CNc2ccccc2Br)c2cccnc12	14*	TbREL1 conf=-1
Cc1nc2ccc(NC(=O)c3cc(Cl)ccc3F)cc2c(=O)[nH]1	2
O=C1/C(=C\c2ccco2)SC(=S)N1C1CCS(=O)(=O)C1 (centres undefined)	19*	TbREL1 conf=1
Cc1cccc(C)c1N1C(=O)CC(N2CCN(S(=O)(=O)c3ccccc3F)CC2)C1=O (centres undefined)	3
CCn1c(=Nc2ccc(N3CCOCC3)cc2)ccc2ccccc21	-1
C[C@H]1[C@@H](OC(=O)NC2CCCCC2)CC[C@@]23CCCN2C(=O)CCC[C@@H]13	10
Cc1nc2c(C(=O)N3CCCC3)cnn2c(C)c1Cc1c(F)cccc1Cl	7
O=C(NCc1ccco1)C1CCCN(S(=O)(=O)c2ccc([N+](=O)[O-])cc2)C1 (centres undefined)	0
Cc1ccccc1C(=O)NC1CCCCN(C)C1=O (centres undefined)	0
COc1ccc(Cl)cc1S(=O)(=O)N1CCCC(C(=O)NCc2ccccn2)C1 (centres undefined)	-2
COC(=O)C1=C(C)N(Cc2ccccc2C(F)(F)F)C(=NCc2ccc(C(F)(F)F)cc2)NC1c1ccccc1 (centres undefined)	16*	TbREL1 conf=18*
CCCC(=O)Nc1nnc(SCC)s1	3
O=[N+]([O-])c1cnc2ccccc2c1Sc1ccccc1	4
COC(=O)[C@]12C[C@H](CC(=O)NCC3CCCCC3)C(=O)N(Cc3ccco3)C1=C[C@H](C1CCCC1)O[C@@H]2C	-2
COC(=O)C1=C(C)N(Cc2ccccc2)C(=NCc2cccc(C(F)(F)F)c2)N[C@H]1c1cccc(F)c1	9
CCC[C@H]1[C@H](N)CC[C@@]23CCCN2C(=O)CCC[C@@H]13	9
Cc1ccc(C[n+]2cc(-c3ccc(Cl)cc3)n3c2CCC3)cc1	8
O=C(Nc1nc2c(s1)CCc1ccccc1-2)c1ccco1	0
COC(=O)C1=C(C)N(Cc2ccccc2)C(=S)NC1c1cccc(Br)c1 (centres undefined)	-5
COC(=O)C1=C(C)N(C)C(=NCc2ccccc2C(F)(F)F)NC1c1ccc(Cl)cc1 (centres undefined)	13*	TbREL1 conf=7

Source: PubChem (The Scripps Research Institute Molecular Screening Center)
